For assay [1], the system named is IL-6-GFP PC-9GR. Nature of the assay: cell viability (CCK-8 OD) relative to DMSO control (fraction of control); higher = more viable cells. The following applies: compound concentration: 10 uM; treatment time: 48 h. The method in brief:
(§1)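 PC-9 and PC-9GR lung cancer cells carrying a lentiviral construct that overexpresses IL-6-GFP were seeded in 96-well plates at 3000 cells/well. Every compound in a purchased 510-compound library was applied at a final 10 μM for 48 h, and a parallel set of plates was kept for GFP imaging. Cell viability was read by CCK-8 absorbance, taking each well's optical density as a ratio to the vehicle control well. Two independent replicates were run.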

The subject of assay [2] is IL-6-GFP PC-9. The assay is described as above. The following applies: compound concentration: 10 uM; treatment time: 48 h. The procedure, abridged:
as §1

± gives the standard deviation of the averaged measurements.

Turning to `O=C(O)c1cc(-c2ccc(F)cc2F)ccc1O` [Diflunisal], the figures for the cell viability in assay [1] and in assay [2] were 0.789 ± 0.23 and 1.15 ± 0.15, respectively.

Turning to `Cc1cc(C(C)(C)C)cc(C)c1CC1=NCCN1` [Xylometazoline], the cell viability in assay [1] turned out to be 0.674 ± 0.26; in assay [2], 1.08 ± 0.14.

`CS(=O)(=O)CCNCc1ccc(-c2ccc3ncnc(Nc4ccc(OCc5cccc(F)c5)c(Cl)c4)c3c2)o1.Cc1ccc(S(=O)(=O)O)cc1.Cc1ccc(S(=O)(=O)O)cc1`: the cell viability was 1.18 ± 0.056 in assay [1] and 0.708 ± 0.033 in assay [2].

As to `CS(=O)(=O)O.N#CC1(c2ccc(NC(=O)c3cccnc3NCc3ccncc3)cc2)CCCC1`, the cell viability in assay [1] worked out at 1.32 ± 0.072; in assay [2], 0.887 ± 0.084.

For the compound `CC1CC2C3CCC4=CC(=O)C=CC4(C)C3(Cl)C(O)CC2(C)C1(OC(=O)c1ccco1)C(=O)CCl` (stereo not given) [Mometasone furoate], the figures for the cell viability in assay [1] and in assay [2] were 1.12 ± 0.11 and 0.93 ± 0.076, respectively.

On to `CCCCOc1ccc(C(=O)CCN2CCCCC2)cc1.Cl` [Dyclonine HCl], for which the cell viability was 1.34 ± 0.43 in assay [1] and 1.12 ± 0.076 in assay [2].

`Nc1nc(=O)c2c(CCc3ccc(C(=O)NC(CCC(=O)[O-])C(=O)[O-])cc3)c[nH]c2[nH]1.[Na+].[Na+]` (stereo not given) [Pemetrexed]: the cell viability in assay [1] was determined as 0.483 ± 0.064; in assay [2], 0.635 ± 0.1.

For `Cl.N=C1CCCN1Cc1[nH]c(=O)[nH]c(=O)c1Cl.O=c1[nH]c(=O)n(C2CC(O)C(CO)O2)cc1C(F)(F)F.O=c1[nH]c(=O)n(C2CC(O)C(CO)O2)cc1C(F)(F)F` (stereo not given), the cell viability in assay [1] came out at 0.556 ± 0.067; in assay [2], 0.812 ± 0.28.

As to `O.O.O=C([O-])CCNC(=O)c1ccc(N=Nc2ccc(O)c(C(=O)[O-])c2)cc1.[Na+].[Na+]` [Balsalazide disodium], the cell viability in assay [1] was 1.24 ± 0.25; in assay [2] it was 1.34 ± 0.11.

Turning to `COc1c2occc2c(OC)c2c(=O)cc(C)oc12` [Khellin], the cell viability in assay [1] came to 0.831 ± 0.16; in assay [2], 0.888 ± 0.17.

With `CCc1ccc(Cc2ccc3c(c2)C2(OC3)OC(CO)C(O)C(O)C2O)cc1.O` (stereo not given) [Tofogliflozin(CSG 452)], the cell viability in assay [1] was 0.92 ± 0.21; in assay [2] it was 1.02 ± 0.25.

For `CN1CCN(C(c2ccccc2)c2ccccc2)CC1.Cl.Cl` [Cyclizine 2HCl], the cell viability amounted to 1.06 ± 0.31 in assay [1] and 0.972 ± 0.038 in assay [2].

For the compound `N#CC1(c2ccc(NC(=O)c3cccnc3NCc3ccncc3)cc2)CCCC1` [Apatinib], the cell viability was found to be 0.0432 ± 0.2 in assay [1] and 1.177 ± 0.0032 in assay [2].

For the compound `COc1cc2c3cc1Oc1c(OC)c(OC)cc4c1C(Cc1ccc(O)c(c1)Oc1ccc(cc1)CC3N(C)CC2)N(C)CC4` (stereo not given) [Berbamine], the cell viability is 0.891 ± 0.25 in assay [1] and 1.08 ± 0.14 in assay [2].

As for `CO/N=C(\C(=O)NC1C(=O)N2C(C(=O)OCOC(=O)C(C)(C)C)=C(C)CSC12)c1csc(N)n1.Cl` (stereo not given) [Cefetamet pivoxil hydrochloride], the cell viability was found to be 1.25 ± 0.28 in assay [1] and 1.14 ± 0.056 in assay [2].

On to `CC(C)(C)c1nc(-c2cccc(NS(=O)(=O)c3c(F)cccc3F)c2F)c(-c2ccnc(N)n2)s1`, for which the cell viability stood at 1.14 ± 0.12 in assay [1] and 0.77 ± 0.035 in assay [2].

`CCC(C(=O)O)c1ccc(N2Cc3ccccc3C2=O)cc1` (stereo not given) [Indobufen]: the values for the cell viability in assay [1] and in assay [2] were 0.908 ± 0.059 and 1.11 ± 0.049, respectively.

On to `Cc1cc2c(C(N)=O)cccc2n1-c1nc2c(c(NCc3ccccc3)n1)COCC2`, for which the results for the cell viability in assay [1] and in assay [2] were 0.204 ± 0.1 and 0.261 ± 0.0057, respectively.

For the compound `CC(Oc1cc(-c2cnn(C3CCNCC3)c2)cnc1N)c1c(Cl)ccc(F)c1Cl` (stereo not given), the cell viability in assay [1] came out at 0.43 ± 0.21; in assay [2] it was 0.529 ± 0.15.

Consider `Cl.c1ccc(CN(CC2=NCCN2)c2ccccc2)cc1` [Antazoline HCl], for which the cell viability in assay [1] came to 0.998 ± 0.082; in assay [2], 1.31 ± 0.11.

In the case of `Cc1ccc(C(C)C)cc2c(C)ccc1-2` [Guaiazulene], the cell viability in assay [1] stood at 0.98 ± 0.15; in assay [2] it was 0.275 ± 0.37.

As for `Oc1ccc(/C=C/c2cc(O)cc(O)c2)cc1` [Resveratrol], the cell viability in assay [1] amounted to 1.38 ± 0.065; in assay [2] it was 1.37 ± 0.064.

For `C#Cc1cccc(Nc2ncnc3cc(OCCOC)c(OCCOC)cc23)c1.Cl` [Erlotinib HCl (OSI-744)], the cell viability worked out at 0.817 ± 0.21 in assay [1] and 0.388 ± 0.33 in assay [2].

As to `Cl.O=C(OCC(O)CO)c1ccccc1Nc1ccnc2cc(Cl)ccc12` (stereo not given) [Glafenine HCl], the cell viability in assay [1] was determined as 1.04 ± 0.32; in assay [2] it was 1.05 ± 0.25.

Consider `Nc1nnc(-c2cccc(Cl)c2Cl)c(N)n1` [Lamotrigine], for which the cell viability in assay [1] turned out to be 1.12 ± 0.3; in assay [2], 1.05 ± 0.16.

As for `CCC(=O)NS(=O)(=O)c1ccc(-c2c(-c3ccccc3)noc2C)cc1` [Parecoxib], the values for the cell viability in assay [1] and in assay [2] were 1.06 ± 0.1 and 1.26 ± 0.014, respectively.

As to `CN(C)C/C=C/C(=O)Nc1cc2c(Nc3ccc(F)c(Cl)c3)ncnc2cc1OC1CCOC1.O=C(O)/C=C\C(=O)O.O=C(O)/C=C\C(=O)O` (stereo not given) [Afatinib (BIBW2992) Dimaleate], the cell viability stood at 0.22 ± 0.11 in assay [1] and 0.167 ± 0.22 in assay [2].

With `CNC(=O)C(NC(=O)C(CC(C)C)C(O)C(=O)NO)C(C)(C)C` (stereo not given) [Marimastat (BB-2516)], the values for the cell viability in assay [1] and in assay [2] were 0.915 ± 0.038 and 1.14 ± 0.19, respectively.

Consider `COc1cc2ncnc(Nc3ccc(F)c(Cl)c3)c2cc1NC(=O)/C=C/CN1CCCCC1`, for which the values for the cell viability in assay [1] and in assay [2] were 0.477 ± 0.02 and 0.443 ± 0.033, respectively.

Turning to `Cc1cn(-c2cc(NC(=O)c3ccc(C)c(Nc4nccc(-c5cccnc5)n4)c3)cc(C(F)(F)F)c2)cn1` [Nilotinib (AMN-107)], the results for the cell viability in assay [1] and in assay [2] were 1.22 ± 0.089 and 1.135 ± 0.0089, respectively.

These data come from the supplement of paper PMC8866396.
